# Reference: PubChem BioAssay (NCATS)
# Records with an inconclusive call do not appear. Active and inactive are the calls of the source. Unless noted, calls come from the whole dose curve; as a rule, active = well fitted curve in either direction with a large enough effect (not every such curve was filed as active); inconclusive = small, poorly fitted or top-dose-only effect, or another doubt; inactive = flat fitted curve, though single readings scatter.
# Columns and labels:
# [1] = molecular target: Lysosomal acid glucosylceramidase (Homo sapiens) (UniProt P04062); experiment: Glucocerebrosidase-p2 (AID 348; in the data active = potency below about 10 µM; note: potency is the fitted concentration of half-maximal effect); conditions: purified GBA, blue fluorogenic substrate, 40 min
# Sequence of Lysosomal acid glucosylceramidase (Homo sapiens) (P04062 whole entry, looked up): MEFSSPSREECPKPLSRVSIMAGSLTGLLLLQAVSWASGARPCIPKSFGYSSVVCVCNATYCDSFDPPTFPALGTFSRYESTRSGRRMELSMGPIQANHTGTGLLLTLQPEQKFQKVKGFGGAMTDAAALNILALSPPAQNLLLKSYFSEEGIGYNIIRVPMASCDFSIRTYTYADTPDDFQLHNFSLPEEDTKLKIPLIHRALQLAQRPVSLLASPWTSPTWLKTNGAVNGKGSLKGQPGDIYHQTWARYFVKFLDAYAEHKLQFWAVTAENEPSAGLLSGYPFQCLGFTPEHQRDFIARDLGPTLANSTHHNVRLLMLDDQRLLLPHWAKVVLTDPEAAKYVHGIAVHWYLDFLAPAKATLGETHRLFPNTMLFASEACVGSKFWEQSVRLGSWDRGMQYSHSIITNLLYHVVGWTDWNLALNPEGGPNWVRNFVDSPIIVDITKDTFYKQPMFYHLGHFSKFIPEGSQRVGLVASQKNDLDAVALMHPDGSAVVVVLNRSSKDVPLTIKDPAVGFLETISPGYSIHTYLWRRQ
# Procedure, shortened: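 Normal human glucocerebrosidase (0.2 nM) with blue fluorogenic substrate (80 uM final) in citrate/phosphate pH 5.9 with 10mM sodium taurocholate, 0.01% tween-20; 40 min RT, NaOH/glycine stop; fluorescence Ex 365/Em 440; AC50 from a titration from 0.6 nM upwards.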
# [2] = AP1 Signaling Pathway (AID 357); conditions: ME-180 AP-1-bla reporter, EGF-induced, beta-lactamase ratio, 5 h; at 7.69 µM (top of the series) unless noted;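 note: ME-180 reporter cells stimulated with EGF at its EC50 level; % is set by controls: 0 for no effect and ±100 for the full control effect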
# Procedure, shortened: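 In this screen, ME-180 cells in Opti-MEM with 0.5% dialyzed FBS received EC50 EGF and compound titrations for 5 h. AP-1 reporter beta-lactamase was detected via CCF4 ratio, giving AC50 for positive and negative modulators.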
# [3] = molecular target: Cytochrome P450 1A2 (Homo sapiens) (UniProt P05177); experiment: p450-cyp1a2 (AID 410; calls by dose curve; note: potency is the fitted concentration of half-maximal effect); conditions: recombinant CYP1A2, luciferin-ME demethylation, luminescence; series mostly up to 57 µM
# Sequence of Cytochrome P450 1A2 (Homo sapiens) (P05177 whole entry, looked up): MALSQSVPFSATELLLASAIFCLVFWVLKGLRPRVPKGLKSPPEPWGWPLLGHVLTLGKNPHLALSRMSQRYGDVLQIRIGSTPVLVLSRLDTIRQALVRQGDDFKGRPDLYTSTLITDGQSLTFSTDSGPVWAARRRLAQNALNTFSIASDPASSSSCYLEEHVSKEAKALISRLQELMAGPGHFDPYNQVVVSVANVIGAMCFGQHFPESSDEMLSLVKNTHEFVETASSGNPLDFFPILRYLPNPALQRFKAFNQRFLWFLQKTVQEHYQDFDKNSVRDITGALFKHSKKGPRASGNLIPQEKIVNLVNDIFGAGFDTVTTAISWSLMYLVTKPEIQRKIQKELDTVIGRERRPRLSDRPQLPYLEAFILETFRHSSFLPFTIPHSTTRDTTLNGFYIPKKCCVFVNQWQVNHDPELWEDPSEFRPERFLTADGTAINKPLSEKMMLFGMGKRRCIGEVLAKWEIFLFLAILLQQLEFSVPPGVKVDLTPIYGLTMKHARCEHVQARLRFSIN
# Procedure, shortened: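 Luminescent demethylation readout: Luciferin-ME (100uM, equal to Km) turned over by 20nM CYP1A2 for 60 min at room temperature after NADPH regeneration addition, following 10 min compound preincubation. Normalization used 57 uM furafylline as full inhibition.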
# [4] = NFAT Signaling Pathway (AID 444); conditions: Jurkat NFAT-bla M1, carbachol, beta-lactamase ratio, 5 h; at 7.69 µM (top of the series) unless noted;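 note: carbachol stimulus at about its EC50 of 1 µM final; % is set by controls: 0 for no effect and ±100 for the full control effect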
# Procedure, shortened: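 Jurkat cells with NFAT-driven β-lactamase reporter and co-expressed M1 receptor, stimulated with carbachol (final 1 uM, ~EC50), compound titration, 5 h at 37 °C. CCF4 loaded 1 h at RT; 460/530 nm ratio gave %activity and AC50.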
# [5] = Stat Signaling Pathway (AID 446); conditions: ME-180 SIE beta-lactamase reporter, IL-6 stimulated, 5 h; at 7.69 µM (top of the series) unless noted;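 note: ME-180 cervical cancer cells given 40 pM IL-6 alongside compound; SIE-controlled beta-lactamase reporter measured as 460/530 nm FRET emission ratio; % is set by controls: 0 for no effect and ±100 for the full control effect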
# Procedure, shortened: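 Normalization used AC90 stimulation (300 pM IL-6) and AC90 inhibition (125 nM pan-JAK inhibitor at 40 pM IL-6). The underlying signal is SIE-driven beta-lactamase in ME-180 cells after 5 h IL-6 exposure with compound.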
# [6] = molecular target: Glucocorticoid receptor (Homo sapiens) (UniProt P04150); experiment: GR-GFP Redistribution (AID 450;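 active = compounds whose dose series gives a full or clear partial fitted curve of increased nuclear translocation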; note: potency is the fitted concentration of half-maximal effect); conditions: U2OS GR-GFP nuclear translocation, laser cytometry, 2 h
# Sequence of Glucocorticoid receptor (Homo sapiens) (P04150 whole entry, looked up, the tested form may be a part): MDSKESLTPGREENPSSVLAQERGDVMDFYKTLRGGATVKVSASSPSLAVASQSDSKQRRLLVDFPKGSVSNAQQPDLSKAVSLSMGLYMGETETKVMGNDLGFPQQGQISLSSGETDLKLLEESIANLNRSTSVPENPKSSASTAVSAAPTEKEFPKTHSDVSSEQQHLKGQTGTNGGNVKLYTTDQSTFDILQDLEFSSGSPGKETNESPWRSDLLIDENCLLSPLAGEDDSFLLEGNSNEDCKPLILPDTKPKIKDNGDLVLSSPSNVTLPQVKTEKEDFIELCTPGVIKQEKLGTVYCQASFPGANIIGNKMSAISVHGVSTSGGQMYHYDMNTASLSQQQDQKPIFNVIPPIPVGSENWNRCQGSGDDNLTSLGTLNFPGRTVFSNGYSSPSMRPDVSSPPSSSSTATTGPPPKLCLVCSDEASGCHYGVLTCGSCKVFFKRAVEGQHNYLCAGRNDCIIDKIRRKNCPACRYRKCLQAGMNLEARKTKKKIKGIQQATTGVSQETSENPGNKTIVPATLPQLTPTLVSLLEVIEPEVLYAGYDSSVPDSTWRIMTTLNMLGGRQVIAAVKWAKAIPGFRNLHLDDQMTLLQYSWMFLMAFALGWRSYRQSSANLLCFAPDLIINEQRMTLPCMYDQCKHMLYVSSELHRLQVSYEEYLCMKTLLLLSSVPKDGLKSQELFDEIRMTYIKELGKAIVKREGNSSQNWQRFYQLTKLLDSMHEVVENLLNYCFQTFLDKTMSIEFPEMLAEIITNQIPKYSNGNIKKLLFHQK
# [7] = molecular target: Glucocorticoid receptor (Homo sapiens) (UniProt P04150); experiment: GR-EFC Redistribution (AID 451; calls by dose curve; note: potency is the fitted concentration of half-maximal effect); conditions: CHO-K1 GR-EFC translocation, beta-gal luminescence, 2 h
# Procedure, shortened: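 CHO-K1 cells expressing nuclear EA and GR-ED fragments of b-gal; compounds titrated up to 46 uM final, 2 h at 37 C. GR nuclear translocation read as complemented b-gal luminescence after 1 h RT detection.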
# [8] = molecular target: Mitogen-activated protein kinase 10 (Mus musculus) (UniProt Q61831); experiment: JNK3 AlphaScreen Assay (AID 530); conditions: JNK3 lysate, c-Jun phosphorylation; series mostly up to 57.1 µM;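 note: kinase came from lysate of stimulated human HepG2 cells; signal reports phosphorylation of biotinylated GST-cJun 1-79 at Ser73 with 10 µM ATP; % is set by controls: 0 for no effect and ±100 for the full control effect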
# Procedure, shortened: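 Activity was read by AlphaScreen after JNK3-containing HepG2 lysate (cytokine pre-activated) phosphorylated biotinylated GST-cJun with 10 uM ATP at room temperature. Phospho-Ser73 cJun antibody with Protein-A acceptor beads provided detection.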
# [9] = molecular target: Cytochrome P450 3A4 (Homo sapiens) (UniProt P08684); experiment: qHTS Assay for Inhibitors and Substrates of Cytochrome P450 3A4 (AID 884; active = well fitted curve in the direction sought with a large enough effect; an effect the other way counts as inactive or inconclusive; note: potency is the fitted concentration of half-maximal effect; nearly all actives have a fitted effect of over 50% in size); conditions: recombinant CYP3A4, Luciferin-PPXE luminescence; series mostly up to 57.1 µM
# Sequence of Cytochrome P450 3A4 (Homo sapiens) (P08684 whole entry, looked up): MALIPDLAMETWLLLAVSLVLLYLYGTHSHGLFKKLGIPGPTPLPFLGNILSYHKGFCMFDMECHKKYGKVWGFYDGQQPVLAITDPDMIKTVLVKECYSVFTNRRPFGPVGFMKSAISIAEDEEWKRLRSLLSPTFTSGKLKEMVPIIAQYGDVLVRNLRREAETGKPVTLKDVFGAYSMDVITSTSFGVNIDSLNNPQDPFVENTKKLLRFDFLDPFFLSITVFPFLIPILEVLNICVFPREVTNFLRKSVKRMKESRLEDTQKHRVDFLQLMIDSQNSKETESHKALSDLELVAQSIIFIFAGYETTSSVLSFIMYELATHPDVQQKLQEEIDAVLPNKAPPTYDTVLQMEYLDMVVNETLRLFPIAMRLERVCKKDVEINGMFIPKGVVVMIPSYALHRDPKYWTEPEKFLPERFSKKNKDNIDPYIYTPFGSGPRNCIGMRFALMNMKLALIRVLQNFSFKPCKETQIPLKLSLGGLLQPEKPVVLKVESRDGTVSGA
# Procedure, shortened: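 Luminescent readout of luciferin produced by CYP3A4 (20 nM) dealkylation of Luciferin-PPXE, 25 uM (its KM). NADPH-driven reaction ran 60 min at RT after 10 min compound preincubation; data scaled to 57 uM ketoconazole as 100% inhibition.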
# [10] = molecular target: Cytochrome P450 3A4 (Homo sapiens) (UniProt P08684); experiment: qHTS Assay for Activators of Cytochrome P450 3A4 (AID 885; active = well fitted curve in the direction sought with a large enough effect; an effect the other way counts as inactive or inconclusive; note: nearly all actives have a fitted effect of over 65% in size); conditions: recombinant CYP3A4, Luciferin-PPXE luminescence, 60 min; series mostly up to 57.1 µM
# Procedure, shortened: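 Human CYP3A4 dealkylates Luciferin-PPXE to luciferin, which luciferase detection converts to light. Substrate was at its KM (25uM), buffer 200mM KPO4, reaction 60 min at RT.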
# [11] = molecular target: Cytochrome P450 2D6 (Homo sapiens) (UniProt P10635); experiment: qHTS Assay for Inhibitors and Substrates of Cytochrome P450 2D6 (AID 891; active = well fitted curve in the direction sought with a large enough effect; an effect the other way counts as inactive or inconclusive; note: potency is the fitted concentration of half-maximal effect; nearly all actives have a fitted effect of over 60% in size); conditions: recombinant CYP2D6, luciferin-ME EGE luminescence; series mostly up to 57.1 µM
# Sequence of Cytochrome P450 2D6 (Homo sapiens) (P10635 whole entry, looked up): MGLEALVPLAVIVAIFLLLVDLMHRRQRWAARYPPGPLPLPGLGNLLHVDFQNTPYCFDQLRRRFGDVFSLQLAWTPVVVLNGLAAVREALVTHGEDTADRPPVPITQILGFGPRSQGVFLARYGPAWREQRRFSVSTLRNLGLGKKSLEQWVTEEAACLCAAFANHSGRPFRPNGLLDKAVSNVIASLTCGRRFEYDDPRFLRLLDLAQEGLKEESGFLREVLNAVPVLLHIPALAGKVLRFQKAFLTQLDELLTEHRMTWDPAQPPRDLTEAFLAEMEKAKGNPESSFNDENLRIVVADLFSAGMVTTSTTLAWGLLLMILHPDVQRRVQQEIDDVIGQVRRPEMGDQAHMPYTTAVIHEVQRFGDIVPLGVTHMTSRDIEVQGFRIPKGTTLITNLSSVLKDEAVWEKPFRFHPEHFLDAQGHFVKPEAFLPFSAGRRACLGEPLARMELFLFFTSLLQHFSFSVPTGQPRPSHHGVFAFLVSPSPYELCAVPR
# Procedure, shortened: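 Luminescent read-out of luciferin formed by 5 nM human CYP2D6 demethylating 30 uM Luciferin-ME EGE (Km level) over 60 min at room temperature after NADPH regeneration addition. Data normalized to full inhibition by 1.43 uM quinidine.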
# [12] = molecular target: Cytochrome P450 2C19 (Homo sapiens) (UniProt P33261); experiment: qHTS Assay for Inhibitors and Substrates of Cytochrome P450 2C19 (AID 899; active = well fitted curve in the direction sought with a large enough effect; an effect the other way counts as inactive or inconclusive; note: potency is the fitted concentration of half-maximal effect; nearly all actives have a fitted effect of over 60% in size); conditions: recombinant CYP2C19, luciferin-H EGE luminescence; series mostly up to 57.1 µM
# Sequence of Cytochrome P450 2C19 (Homo sapiens) (P33261 whole entry, looked up): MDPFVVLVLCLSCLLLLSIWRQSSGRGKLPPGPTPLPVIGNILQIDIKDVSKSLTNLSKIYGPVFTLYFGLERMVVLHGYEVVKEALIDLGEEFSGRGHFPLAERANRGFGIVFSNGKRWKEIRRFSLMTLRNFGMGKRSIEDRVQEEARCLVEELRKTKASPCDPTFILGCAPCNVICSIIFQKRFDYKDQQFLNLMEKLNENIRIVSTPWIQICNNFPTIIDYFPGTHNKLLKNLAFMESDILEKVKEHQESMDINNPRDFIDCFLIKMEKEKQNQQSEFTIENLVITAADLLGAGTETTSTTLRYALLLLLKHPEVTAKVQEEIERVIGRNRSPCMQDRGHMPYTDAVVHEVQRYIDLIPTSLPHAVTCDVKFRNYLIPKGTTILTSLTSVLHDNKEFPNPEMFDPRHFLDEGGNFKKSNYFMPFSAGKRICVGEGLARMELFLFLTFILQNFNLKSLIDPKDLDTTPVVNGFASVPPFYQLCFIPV
# Procedure, shortened: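 5 nM human CYP2C19 with 10uM Luciferin-H EGE (at KM) in 50mM KPO4, compound preincubated 10 min at 37C, then NADPH regeneration for 60 min at 37C. Luciferin read by luminescence after detection reagent; normalized to 57uM ketoconazole as full inhibition.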
# [13] = Confirmation and Secondary Assay for Modulators of Hemoglobin Beta Chain Splicing at IVS2 654 locus (AID 910; active = well fitted curve in the direction sought with a large enough effect; an effect the other way counts as inactive or inconclusive;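 note: HeLa cells stably carrying EGFP split by mutant beta-globin IVS2-654 intron; % of control where 0% means no effect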); conditions: HeLa EGFP-654 splicing reporter, GFP fluorescence, 48 h; series mostly up to 38.3 µM
# Procedure, shortened: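 HeLa cells stably expressing EGFP interrupted by β-globin IVS2-654 intron, seeded overnight in Opti-MEM/2% FCS, then treated 2 days at 37 °C. Restored splicing read as total peak GFP intensity per well by laser scanning cytometry (488 nm excitation, 500–520 nm emission); 500 nM antisense PNA as control.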
# [14] = qHTS Assay for Identification of Small Molecule Agonists for Hypoxia Response Element Signaling Pathway (AID 914; active = well fitted activation curve with a large enough effect in the signal ratio, with a control signal flat, not every such curve was filed as active; the % refers to the signal ratio; note: % of control where 0% means no effect); conditions: ME-180 (cervical carcinoma) HRE-bla reporter, beta-lactamase ratio, CoCl2, 17 h; activation: stronger effect = higher value
# Procedure, shortened: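 Read-out: CCF4 FRET ratio of 460nm to 530nm emission (excitation 405nm) after 2.5 hours at room temperature, taken from HRE-bla ME-180 cells that had been exposed to compound and EC50 CoCl2 for 17 hours.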
# [15] = Confirmation and Secondary Assay for Modulators of Hemoglobin Beta Chain Splicing at IVS2 705 locus (AID 930; active = well fitted curve in the direction sought with a large enough effect; an effect the other way counts as inactive or inconclusive;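 note: HeLa cells stably expressing the EGFP-705 splicing reporter; GFP fluorescence per well restored by corrected splicing of the IVS2-705 intron in EGFP; % of control where 0% means no effect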); conditions: HeLa EGFP-705 splicing reporter, GFP fluorescence, 48 h; series mostly up to 38.3 µM
# Procedure, shortened: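 HeLa EGFP-705 reporter; 500 cells/well, o/n 37C 5% CO2; cpd 2 d; 488 ex/500-520 em laser scan; total peak GFP intensity/well. Ref: 500 nM […] antisense PNA.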
# [16] = qHTS Assay for Lipid Storage Modulators (AID 1519; calls by dose curve); conditions: Drosophila S3 cells, BODIPY lipid droplet/cell ratio, laser cytometry, cells loaded with oleic acid; for activity change, negative = inhibition: at 57.5 µM (top of the series)
# Procedure, shortened: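 Cells seeded at 5,000 per well were treated with compounds over a concentration series and loaded with oleic acid (400 uM, as added). Lipid droplet fluorescence (488 nm excitation, 500-530 nm channel) was read by laser-scanning cytometry and normalized to 20 uM Triacsin C.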
# [17] = Primary qHTS for small molecule stabilizers of the endoplasmic reticulum resident proteome: Secreted ER Calcium Modulated Protein (SERCaMP) assay (AID 1508630; active = well fitted curve in the direction sought with a large enough effect; an effect the other way counts as inactive or inconclusive; note: % is set by controls: 0 for no effect and ±100 for the full control effect); conditions: SH-SY5Y GLuc-SERCaMP (Gaussia luciferase released on ER calcium loss) secretion, thapsigargin, luminescence; series mostly up to 38.4 µM
# Procedure, shortened: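 The SH-SY5Y reporter protocol was run at 3 concentrations up to 38.3 uM (primary) or 11 concentrations (follow-up): 16 h compound, 100 nM thapsigargin for 4 h, then extracellular luciferase luminescence.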
# [18] = molecular target: 3',5'-cyclic-AMP phosphodiesterase 4B (Homo sapiens) (UniProt Q07343); experiment: qHTS Assay for Inhibitors of PDE-IV (AID 607; active = well fitted activation curve with a large enough effect in the main read-out, with a control signal flat, not every such curve was filed as active; note: % of control where 0% means no effect); conditions: HEK293 ACTOne CNG channel cells, membrane potential fluorescence; series mostly up to 22.9 µM
# Sequence of 3',5'-cyclic-AMP phosphodiesterase 4B (Homo sapiens) (Q07343 whole entry, looked up): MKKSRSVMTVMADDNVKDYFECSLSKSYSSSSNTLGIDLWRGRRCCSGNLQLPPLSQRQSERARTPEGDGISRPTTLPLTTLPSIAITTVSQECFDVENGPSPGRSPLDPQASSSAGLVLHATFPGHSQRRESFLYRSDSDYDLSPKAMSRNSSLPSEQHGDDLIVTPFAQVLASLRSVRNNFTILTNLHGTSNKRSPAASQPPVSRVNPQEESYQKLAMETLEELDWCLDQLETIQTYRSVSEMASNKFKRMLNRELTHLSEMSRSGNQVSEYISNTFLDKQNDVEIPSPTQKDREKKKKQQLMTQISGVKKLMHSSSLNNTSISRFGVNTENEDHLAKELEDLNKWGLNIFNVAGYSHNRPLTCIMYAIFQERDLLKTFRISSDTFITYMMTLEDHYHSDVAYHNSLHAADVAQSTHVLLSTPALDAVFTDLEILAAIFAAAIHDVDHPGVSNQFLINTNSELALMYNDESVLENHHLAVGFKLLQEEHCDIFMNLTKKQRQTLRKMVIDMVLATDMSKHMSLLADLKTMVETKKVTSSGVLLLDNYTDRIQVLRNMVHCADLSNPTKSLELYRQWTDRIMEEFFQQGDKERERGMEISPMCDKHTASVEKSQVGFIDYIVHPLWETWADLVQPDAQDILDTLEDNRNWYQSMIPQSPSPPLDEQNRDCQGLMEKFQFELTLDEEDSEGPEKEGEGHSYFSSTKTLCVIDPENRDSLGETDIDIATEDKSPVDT
# Procedure, shortened: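 HEK293 ACTOne cells with CNG channel (1000/well), endogenous PDE4; membrane potential dye, compounds up to 22.9 uM final. Fluorescence Ex 535/Em 590; RO 20-1724 (100 uM final) as reference.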
# [19] = measured here: cell count channel max response
# [20] = measured here: lipid channel max response
Structure (SMILES),Potency [1],"activity change, negative = inhibition [2]",Potency [3],"activity change, negative = inhibition [4]","activity, negative = inhibition [5]",Potency [6],Potency [7],outcome [8],Potency [9],Potency [10],Potency [11],Potency [12],outcome [13],activation [14],outcome [15],"activity change, negative = inhibition [16]","max response [16, 19] [%]","max response [16, 20] [%]",Potency [17],Potency [18]
Cc1cccc(CNc2ncncc2-c2ccc3c(c2)OCO3)c1,> 11.4 µM (inactive),-0.728% (inactive),0.126 µM (active),-2.79% (inactive),-19.6% (inactive),> 46 µM (inactive),> 46 µM (inactive),inactive,0.251 µM (active),inactive,6.31 µM (active),0.501 µM (active),inactive,-16.9% (inactive),inactive,12.7% (inactive),7.25,23.1,inactive,–
c1ccc2c(-n3ccnc3)nc(-c3ccoc3)nc2c1,> 11.4 µM (inactive),-13.9% (inactive),0.501 µM (active),3.28% (inactive),7.69% (inactive),> 46 µM (inactive),> 46 µM (inactive),inactive,0.199 µM (active),inactive,–,–,inactive,–,inactive,9.53% (inactive),10.7,22.4,inactive,–
COc1ncc2nc(-c3cccc(C#N)c3)c(=O)n(CCC#N)c2n1,> 11.4 µM (inactive),-2.26% (inactive),20 µM (active),-6.7% (inactive),-3.36% (inactive),> 9.22 µM (inactive),> 46 µM (inactive),inactive,–,inactive,–,–,–,-3.76% (inactive),–,3.8% (inactive),14.2,20.3,inactive,inactive
O=c1c(-c2ccccc2)nc2cnc(Oc3ccccc3)nc2n1Cc1cccs1,> 11.4 µM (inactive),-0.0665% (inactive),2.51 µM (active),-0.0107% (inactive),3.84% (inactive),> 9.22 µM (inactive),> 46 µM (inactive),inactive,–,–,–,–,–,–,–,-10.3% (inactive),21.8,12.8,inactive,inactive
Cc1nc2cnc(Nc3ccccc3)nc2n(C)c1=O,> 11.4 µM (inactive),-16.6% (inactive),1.26 µM (active),-8.95% (inactive),-15.2% (inactive),> 9.22 µM (inactive),> 46 µM (inactive),inactive,–,inactive,–,–,–,–,–,-9.81% (inactive),9.14,2.52,inactive,inactive
Cc1nc2cnc(Oc3cccc(Cl)c3)nc2n(CCC#N)c1=O,> 11.4 µM (inactive),-16% (inactive),15.8 µM (active),1.8% (inactive),-7.79% (inactive),> 9.22 µM (inactive),> 46 µM (inactive),inactive,–,inactive,–,–,–,–,–,3.95% (inactive),19.7,26.1,inactive,inactive
